In the library only some 2.2% were active in any assay of this set; here they are far more common.
Nrf2 block: Nrf2 qHTS screen for inhibitors; Potency, µM (top dose mostly 46 µM), hits mostly inhibitors; A549 ARE-Fluc reporter, luciferase luminescence, 18-24 h; actives 2.1% (n = 360,000); AID 504444, 2011; note: nearly all actives have a fitted effect of over 60% in size
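A549 ARE_Fluc cells (5000/well, 5% FBS OPTI-MEM) pre-incubated 2 h, then treated with compounds 18-24 h at 37C/5% CO2 in concentration-response. CellTiter-Fluor viability read first; BugLite luciferase luminescence after 15 min at room temperature gives Nrf2 activity.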
Pin1 inh: qHTS Assay to Find Inhibitors of Pin1 | Peptidyl-prolyl cis-trans isomerase NIMA-interacting 1 (Homo sapiens), Q13526 | Pin1 FP peptide displacement, HiFluor488, 10 min | Potency, µM (titrated, usually from 115 µM), most hits filed as inhibitors | actives 0.009% (n = 390,000) | AID 504891, 2011; active = well fitted inhibition curve with a large enough effect in the polarisation, with a control signal flat, not every such curve was filed as active; inconclusive = small, poorly fitted or top-dose-only effect, or effect the other way, or a change in a side signal; inactive = no such curve, though single readings can be large or run the other way; the % refers to the polarisation
Target sequence (Q13526 whole entry, looked up): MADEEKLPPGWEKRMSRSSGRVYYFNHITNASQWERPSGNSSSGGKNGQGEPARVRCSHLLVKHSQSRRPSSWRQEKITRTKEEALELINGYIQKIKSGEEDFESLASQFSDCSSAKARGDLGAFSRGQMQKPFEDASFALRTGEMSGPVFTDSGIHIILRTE
Nrf2 ARE act: qHTS of Nrf2 Activators; AREc32 ARE-luciferase reporter (MCF7-derived line), luminescence, 24 h; Potency, µM (titrated, usually from 46.1 µM), usual class: activators; actives 0.31% (n = 410,000); AID 624171, 2012; note: nearly all actives have a fitted effect of over 65% in size
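Reporter line AREc32 (ARE-Fluc), seeded overnight in OPTI-MEM with 5% FBS; compound pin-transferred, 24 hr at 37 deg C, 5% CO2; luminescent read-out.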
A549 tox: Nrf2 qHTS screen for inhibitors: counterscreen for cytotoxicity. A549 ARE-Fluc cells, CellTiter-Fluor viability, 18-24 h. Potency, µM (titrated, usually from 46 µM), usual class: inhibitors. actives 0.16% (n = 390,000). AID 504648, 2011
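A549 ARE-Fluc cells in 5% FBS OPTI-MEM, 5000 cells/well, rested 2 h then exposed to compounds in concentration-response for 18-24 h at 37 °C. Viability by CellTiter-Fluor fluorescence (Ex 405/Em 525) after 30 min; luciferase luminescence (BugLite, 15 min, RT) read afterwards.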
Each line names hits and unclear results; the compound was inactive in the other large screens. Unless noted, calls come from the whole dose curve; as a rule, active = well fitted curve in the direction sought with a large enough effect; inconclusive = small, poorly fitted or top-dose-only effect, or another doubt; inactive = no such curve, though single readings can be large; an effect the other way counts as inactive or inconclusive.

N#Cc1nc(Nc2cccc3ccccc23)nc(NC2CCCC2)n1	Nrf2 block 18µM (no result: Nrf2 ARE act)
O=C(Nc1ccc(F)cc1)Nc1ccc(N2CCCC2)c(S(=O)(=O)Nc2ccccc2Cl)c1	Nrf2 block 23.1µM, A549 tox inconclusive
COc1ccc(NS(=O)(=O)c2cccc(C(=O)OCC(=O)N3CCN(c4ccc(OC)cc4)CC3)c2)cc1	Nrf2 block 21µM
O=C1CCCN2N=C(SCC(=O)Nc3cccc(Cl)c3)SC2=N1	none
CN(C)S(=O)(=O)c1ccc(S(=O)(=O)N2CCCC(C(=O)NC3CC3)C2)cc1 (stereo not given)	Nrf2 block 20.6µM
COc1ccc(-c2nnc(C)c3nocc23)cc1	Pin1 inh inconclusive
O=C(c1cc(COc2cccc(C(F)(F)F)c2)on1)N1CCC(c2ccncc2)CC1	Nrf2 block 13µM, Pin1 inh inconclusive
CCC1CCC2(CC1)NC(=O)N(CC(=O)Nc1cccc(S(=O)(=O)N(C)c3ccccc3)c1)C2=O (stereo not given)	Nrf2 block 16.4µM
Cc1sc2nc(C(C)C)nc(SCC(=O)NC3CC3)c2c1C	none
O=C(Nc1ccccc1)c1cccc(N2C(=O)C3C4C=CC(C4)C3C2=O)c1 (stereo not given)	none
O=C(N/N=C/C(Cl)=C/c1ccccc1)c1ccncc1	Nrf2 ARE act 22µM
CNC(=O)COc1ccc(NC(=O)CCn2nc(-c3ccc(C)cc3)c3ccccc3c2=O)cc1	Nrf2 block inconclusive
CCC(C)(CCN1CCOCC1)N(Cc1cc2ccccc2n(C)c1=O)C(=O)C1CCCCC1 (stereo not given)	none (no result: Nrf2 ARE act)
O=C(COC(=O)/C=C/c1ccccc1[N+](=O)[O-])Nc1ccc2[nH]c(=O)[nH]c2c1	Pin1 inh inconclusive, Nrf2 ARE act 11µM
N#Cc1ccc(S(=O)(=O)N2CCN(c3nc(-c4cccs4)nc4ccccc34)CC2)cc1	none (no result: Nrf2 ARE act)
Cc1ccc2c(Cl)cc(Cl)c(OCC(=O)Nc3cc(S(=O)(=O)N(C)C)ccc3C)c2n1	Nrf2 block 15µM
Cc1cc(Cl)c(S(N)(=O)=O)cc1OCC(=O)NC1CCCCC1	none
O=C(NCC1CCCN1S(=O)(=O)c1cccs1)c1ccc(Cl)cc1 (stereo not given)	Nrf2 block 23.1µM
CCN(CC)/C(Sc1ccccc1)=C(\C(Cl)=C(Cl)Cl)[N+](=O)[O-]	none
Cc1ccccc1-c1cc(C(=O)NCc2ccc(OC(F)(F)F)cc2)n(CC2CC(c3cccnc3)=NO2)n1 (stereo not given)	Nrf2 block 20.6µM, Pin1 inh inconclusive
O=C(Nc1ccc2oc(Cc3ccc(Cl)cc3)nc2c1)c1cccnc1	Nrf2 block inconclusive
NC(=O)c1ccsc1NC(=O)c1ccc(S(=O)(=O)N2CCCc3ccccc32)cc1	Nrf2 block 18µM, A549 tox inconclusive
COc1ccc(CNC(=O)c2nc(S(=O)(=O)Cc3ccccc3)ncc2Cl)cc1	Nrf2 block 18.4µM, A549 tox inconclusive
S=C(Nc1ccccc1Cl)N(Cc1ccccc1)Cc1ccccn1	Nrf2 block 20.6µM
COCCCNC(=S)Nc1cccc2ncccc12	Nrf2 block 13µM
CN(C)c1ccc(/C=C/c2cc[n+](C)cc2)cc1	Nrf2 block 4.11µM, Pin1 inh inconclusive, A549 tox 20.6µM
O=S(=O)(c1ccccc1)N1CCN(c2nc(C3CC3)nc3ccccc23)CC1	none (no result: Nrf2 ARE act)
Cn1c(NC(=O)/C=C\c2ccccc2)cc(=O)n(C)c1=O	Nrf2 block inconclusive, Nrf2 ARE act 11µM
COC(=O)Nc1cc(C)nc2ccccc12	none
CN(C)c1ccc(C(C(=O)NC2CCCCC2)N(Cc2ccco2)C(=O)c2snc(C(N)=O)c2N)cc1 (stereo not given)	Nrf2 block 15µM, A549 tox inconclusive
COc1ccc(CN(Cc2ccccc2)C(=O)CN2CCN(C)CC2)cc1COc1ccc(NC(C)=O)cc1	none (no result: Nrf2 ARE act)
COc1ccccc1NS(=O)(=O)c1cc(NC(=O)Cc2n[nH]c(=O)c3ccccc23)ccc1Cl	Nrf2 block 20.6µM
CCOC(=O)c1c(NC(=O)CN2CCCCC2)sc2c1CCN(C(=O)OCC)C2	Nrf2 block 23µM, A549 tox inconclusive
Cc1ccc(-n2ncc(C(=O)NCCCN3CCN(c4cccc(Cl)c4)CC3)c2-n2cccc2)cc1	none
CCc1nnc(NC(=O)Cc2ccc(OC)c(OC)c2)s1	none
CS(=O)(=O)c1nc(S(=O)(=O)c2ccc(Cl)cc2)c(N2CCC3(CC2)OCCO3)s1	Nrf2 block inconclusive, Nrf2 ARE act 10µM
Cc1ccc(C)c(N2CCN(S(=O)(=O)c3ccc(-c4cc(C(F)(F)F)on4)s3)CC2)c1	Nrf2 block inconclusive
NS(=O)(=O)c1ccc(NC(=O)c2ccc(S(=O)(=O)N3CCc4ccccc43)cc2)cc1	none
CCCCC1(O)CC(C(F)(F)F)=NN1C(=O)COc1ccccc1 (stereo not given)	Nrf2 block 16µM, A549 tox inconclusive
Clc1ccc(C2=CC(c3ccco3)n3ncnc3N2)cc1 (stereo not given)	Pin1 inh inconclusive, Nrf2 ARE act inconclusive, A549 tox inconclusive
CCOc1ccc(Cl)cc1CNCCCSc1nnnn1C	none
O=C(c1ccccc1)N1CCN(c2ncnc3sc4c(c23)CCC4)CC1	Nrf2 block 16.4µM
Cc1ccccc1-c1nc2c(=O)n(C)c(=O)nc-2n(C)n1	Nrf2 block 2.3µM, A549 tox 4.1µM (no result: Pin1 inh, Nrf2 ARE act)
COc1ccccc1NS(=O)(=O)c1ccc(C(=O)N2CCN(c3ccccc3)CC2)cc1	none
Cc1cc(O)c(CN2CCN(c3ccccc3)CC2)c2oc(=O)cc(C)c12	none
Cc1ccc(C)c(Nc2nnc(-c3ccc(C)c(S(=O)(=O)N4CCN(C)CC4)c3)c3ccccc23)c1	none
CC(C)c1ccc(N(C(=O)c2snc(C(N)=O)c2N)C(C(=O)NCC2CCCO2)c2ccc(N(C)C)cc2)cc1 (stereo not given)	Nrf2 block 18µM, A549 tox inconclusive
CCOC(=O)c1cc(C)sc1NC(=O)CN1CCN(C(=O)c2ccco2)CC1	none
COc1ccc(Cl)cc1NC(=O)Nc1cccc([N+](=O)[O-])c1C	Nrf2 block 13µM
CCCCNC(=S)NCCCc1cnc[nH]1	none (no result: Nrf2 ARE act)
CCOC(=O)c1c(-c2cccs2)csc1NC(=O)CN(CC)CC	Nrf2 block 18.4µM, A549 tox inconclusive
Cc1nn(C)c(Cl)c1S(=O)(=O)N1CCC(CO)(CCc2ccccc2)CC1	Nrf2 block 20.6µM
O=C(CC(c1ccccc1)c1cc(Br)ccc1O)NCC1(c2ccccc2)CCCC1 (stereo not given)	Nrf2 block inconclusive, A549 tox inconclusive
COc1cc(F)c(S(=O)(=O)N2CCCN(S(=O)(=O)c3ccc(NC(C)=O)cc3)CC2)c(F)c1	Nrf2 block inconclusive (no result: Nrf2 ARE act)
CC1CCCCN1C(=O)CSc1nnc2c(n1)[nH]c1ccc(F)cc12 (stereo not given)	Nrf2 block inconclusive
CN(C)/C=C/C(=O)c1ccc(Cl)c([N+](=O)[O-])c1	Nrf2 ARE act 13µM
CCOC(=O)Cn1c(=O)oc2cc(S(=O)(=O)N3CCN(c4ccc(Cl)cc4)CC3)ccc21	none

Screens deposited in PubChem BioAssay by National Center for Advancing Translational Sciences (NCATS).
